# Measured values reported in the supplement of paper PMC10849652.
# About 8,800 targets were measured; listed, in parts, are those with a hit and a random draw of the rest. About 0.5% of all pairs of compound and target were hits. A number with no mark means an inactive call.
# What was measured:
# Test in all cases: log2 fold change, soluble protein after heating vs DMSO (PISA); higher = thermal stabilisation; K562 lysate, 10 uM; active = over 0.2 and 3.5 SD of the protein, either way, in both replicates (recomputed)
# nilotinib = compound: Cc1cn(-c2cc(NC(=O)c3ccc(C)c(Nc4nccc(-c5cccnc5)n4)c3)cc(C(F)(F)F)c2)cn1 [nilotinib]
# In short: (§1)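 K562 pellets were dounce-homogenised in PBS pH 7.4 containing 1 mM MgCl2, and the crude extract, at 1 mg/mL protein, was exposed to 10 μM compound for 30 min. Aliquots were heated for 3 min across 48°C-58°C, pooled, brought to 0.5% NP-40 at 4°C and spun at 21,000xg for 90 min, with the supernatant taken as soluble protein. TMTpro 16plex LC-MS/MS with equalised channel sums quantified that protein. Values are log-two fold changes in thermal stability relative to solvent controls, taken from duplicates.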
# [1] = compound: Cc1nc(Nc2n[nH]c3c2CN(C(=O)N[C@H](CN(C)C)c2ccccc2)C3(C)C)c2sccc2n1
# In short: as §1
# dasatinib = compound: Cc1nc(Nc2ncc(C(=O)Nc3c(C)cccc3Cl)s2)cc(N2CCN(CCO)CC2)n1 [dasatinib]
# In short: as §1
# [2] = compound: Cc1ncc(-c2ccnc(Nc3ccc(S(C)(=O)=O)cc3)n2)n1C(C)C
# In short: as §1
# [3] = compound: Cn1cc(-c2ccc3c(c2)CCN3C(=O)Cc2cccc(C(F)(F)F)c2)c2c(N)ncnc21
# In short: as §1
# quisinostat = compound: Cn1cc(CNCC2CCN(c3ncc(C(=O)NO)cn3)CC2)c2ccccc21 [quisinostat]
# In short: as §1
# tipifarnib = compound: Cn1cncc1[C@@](N)(c1ccc(Cl)cc1)c1ccc2c(c1)c(-c1cccc(Cl)c1)cc(=O)n2C [tipifarnib]
# In short: as §1
# [4] = compound: NC(=O)Nc1cc(-c2cccc(F)c2)sc1C(=O)N[C@H]1CCCNC1
# In short: as §1
# [5] = compound: NC(=O)c1cnc(N[C@@H]2CCCC[C@@H]2N)nc1Nc1cccc(-n2nccn2)c1
# In short: as §1
# [6] = compound: NC1(c2ccc(-c3nc4ccn5c(=O)[nH]nc5c4cc3-c3ccccc3)cc2)CCC1
# In short: as §1
# [7] = compound: NCC(=O)Nc1ccc(-n2nc(C(F)(F)F)cc2-c2ccc3c(ccc4ccccc43)c2)cc1
# In short: as §1
# vorinostat = compound: O=C(CCCCCCC(=O)Nc1ccccc1)NO [vorinostat]
# In short: as §1
# silmitasertib = compound: O=C(O)c1ccc2c(c1)nc(Nc1cccc(Cl)c1)c1ccncc12 [silmitasertib]
# In short: as §1
# [8] = compound: O=C1NC(=O)C(c2cnc3ccccn23)=C1c1cn2c3c(cc(F)cc13)CN(C(=O)N1CCCCC1)CC2
# In short: as §1
# entospletinib = compound: c1cn2cc(-c3ccc4cn[nH]c4c3)nc(Nc3ccc(N4CCOCC4)cc3)c2n1 [entospletinib]
# In short: as §1
# UniProt O94906, sequence (O94906 whole entry, looked up): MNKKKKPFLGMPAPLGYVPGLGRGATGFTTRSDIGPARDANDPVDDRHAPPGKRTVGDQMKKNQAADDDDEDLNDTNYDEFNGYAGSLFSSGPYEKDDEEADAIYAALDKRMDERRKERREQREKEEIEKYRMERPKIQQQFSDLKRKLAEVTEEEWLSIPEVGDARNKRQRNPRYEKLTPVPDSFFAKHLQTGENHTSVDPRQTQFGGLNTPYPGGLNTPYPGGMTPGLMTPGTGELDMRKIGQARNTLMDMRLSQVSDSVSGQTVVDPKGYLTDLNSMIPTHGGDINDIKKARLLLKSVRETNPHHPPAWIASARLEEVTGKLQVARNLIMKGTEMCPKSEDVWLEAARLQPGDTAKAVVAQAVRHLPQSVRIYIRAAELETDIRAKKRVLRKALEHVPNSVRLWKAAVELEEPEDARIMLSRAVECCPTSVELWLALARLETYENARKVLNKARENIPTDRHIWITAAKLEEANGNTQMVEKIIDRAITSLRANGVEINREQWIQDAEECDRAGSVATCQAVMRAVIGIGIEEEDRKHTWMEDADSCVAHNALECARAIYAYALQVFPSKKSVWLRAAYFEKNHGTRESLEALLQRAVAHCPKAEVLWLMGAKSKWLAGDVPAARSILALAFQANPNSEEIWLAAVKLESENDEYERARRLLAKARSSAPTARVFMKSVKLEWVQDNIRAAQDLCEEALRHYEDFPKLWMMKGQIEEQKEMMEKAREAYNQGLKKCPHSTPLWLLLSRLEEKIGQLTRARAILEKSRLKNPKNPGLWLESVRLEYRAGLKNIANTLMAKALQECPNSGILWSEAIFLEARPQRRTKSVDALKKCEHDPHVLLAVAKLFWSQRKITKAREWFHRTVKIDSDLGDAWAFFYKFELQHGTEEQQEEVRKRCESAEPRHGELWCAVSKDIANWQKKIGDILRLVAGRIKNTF
# UniProt Q8WUM4, sequence (Q8WUM4 whole entry, looked up): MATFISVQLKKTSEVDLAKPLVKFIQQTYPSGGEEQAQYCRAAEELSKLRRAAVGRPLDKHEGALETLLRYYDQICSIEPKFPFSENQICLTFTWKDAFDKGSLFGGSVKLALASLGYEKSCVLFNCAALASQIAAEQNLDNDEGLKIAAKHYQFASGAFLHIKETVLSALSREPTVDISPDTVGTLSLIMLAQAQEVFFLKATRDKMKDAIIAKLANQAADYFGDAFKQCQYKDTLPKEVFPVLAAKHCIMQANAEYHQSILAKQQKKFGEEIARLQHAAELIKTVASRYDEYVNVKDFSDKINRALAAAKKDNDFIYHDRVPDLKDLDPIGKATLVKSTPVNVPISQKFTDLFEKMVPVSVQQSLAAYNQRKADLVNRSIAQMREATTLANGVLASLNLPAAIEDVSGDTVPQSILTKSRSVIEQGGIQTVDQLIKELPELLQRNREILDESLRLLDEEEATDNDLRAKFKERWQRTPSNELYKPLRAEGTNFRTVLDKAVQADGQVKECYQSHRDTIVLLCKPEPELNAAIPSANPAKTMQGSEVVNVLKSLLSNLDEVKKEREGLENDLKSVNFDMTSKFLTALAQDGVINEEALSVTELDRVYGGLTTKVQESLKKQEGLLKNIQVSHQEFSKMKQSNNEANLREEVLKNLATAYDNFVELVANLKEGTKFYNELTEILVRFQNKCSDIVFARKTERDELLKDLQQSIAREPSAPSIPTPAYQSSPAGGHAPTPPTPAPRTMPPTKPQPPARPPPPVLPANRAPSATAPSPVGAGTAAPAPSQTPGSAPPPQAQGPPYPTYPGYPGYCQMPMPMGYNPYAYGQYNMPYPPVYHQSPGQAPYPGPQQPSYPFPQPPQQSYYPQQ
# UniProt Q29RF7, sequence (Q29RF7 whole entry, looked up): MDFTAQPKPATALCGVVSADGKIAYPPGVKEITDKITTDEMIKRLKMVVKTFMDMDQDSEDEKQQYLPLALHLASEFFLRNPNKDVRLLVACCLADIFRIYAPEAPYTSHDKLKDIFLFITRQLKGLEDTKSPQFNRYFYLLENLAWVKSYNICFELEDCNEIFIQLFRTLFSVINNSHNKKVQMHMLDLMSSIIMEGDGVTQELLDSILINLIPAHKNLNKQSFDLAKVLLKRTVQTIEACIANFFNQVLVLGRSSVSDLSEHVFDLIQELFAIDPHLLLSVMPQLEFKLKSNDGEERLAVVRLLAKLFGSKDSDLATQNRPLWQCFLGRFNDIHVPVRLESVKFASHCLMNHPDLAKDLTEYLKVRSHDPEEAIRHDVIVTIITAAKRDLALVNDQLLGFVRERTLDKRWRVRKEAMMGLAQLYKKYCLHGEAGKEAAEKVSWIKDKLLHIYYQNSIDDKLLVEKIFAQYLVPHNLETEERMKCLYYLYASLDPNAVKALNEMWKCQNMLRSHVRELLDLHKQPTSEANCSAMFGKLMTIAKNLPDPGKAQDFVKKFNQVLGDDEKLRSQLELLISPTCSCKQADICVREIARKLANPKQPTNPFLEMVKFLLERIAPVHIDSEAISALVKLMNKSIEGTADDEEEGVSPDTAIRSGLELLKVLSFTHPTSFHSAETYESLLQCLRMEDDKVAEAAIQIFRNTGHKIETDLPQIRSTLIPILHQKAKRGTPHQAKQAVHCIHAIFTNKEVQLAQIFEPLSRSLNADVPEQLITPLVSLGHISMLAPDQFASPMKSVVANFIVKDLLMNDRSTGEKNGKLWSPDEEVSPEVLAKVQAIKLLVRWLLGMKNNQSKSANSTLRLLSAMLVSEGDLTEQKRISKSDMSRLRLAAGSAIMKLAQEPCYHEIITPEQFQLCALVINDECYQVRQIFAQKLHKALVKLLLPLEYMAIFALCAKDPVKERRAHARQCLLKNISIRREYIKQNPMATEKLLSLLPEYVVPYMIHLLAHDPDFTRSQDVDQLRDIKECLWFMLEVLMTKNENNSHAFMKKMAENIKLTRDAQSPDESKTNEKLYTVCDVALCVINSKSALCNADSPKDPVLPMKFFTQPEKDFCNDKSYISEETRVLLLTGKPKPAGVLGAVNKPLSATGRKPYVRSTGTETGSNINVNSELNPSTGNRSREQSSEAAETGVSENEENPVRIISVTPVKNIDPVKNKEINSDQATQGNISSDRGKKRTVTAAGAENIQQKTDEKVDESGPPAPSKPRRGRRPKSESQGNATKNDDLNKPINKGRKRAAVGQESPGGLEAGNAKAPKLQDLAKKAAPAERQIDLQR
# UniProt Q16875, sequence (Q16875 whole entry, looked up): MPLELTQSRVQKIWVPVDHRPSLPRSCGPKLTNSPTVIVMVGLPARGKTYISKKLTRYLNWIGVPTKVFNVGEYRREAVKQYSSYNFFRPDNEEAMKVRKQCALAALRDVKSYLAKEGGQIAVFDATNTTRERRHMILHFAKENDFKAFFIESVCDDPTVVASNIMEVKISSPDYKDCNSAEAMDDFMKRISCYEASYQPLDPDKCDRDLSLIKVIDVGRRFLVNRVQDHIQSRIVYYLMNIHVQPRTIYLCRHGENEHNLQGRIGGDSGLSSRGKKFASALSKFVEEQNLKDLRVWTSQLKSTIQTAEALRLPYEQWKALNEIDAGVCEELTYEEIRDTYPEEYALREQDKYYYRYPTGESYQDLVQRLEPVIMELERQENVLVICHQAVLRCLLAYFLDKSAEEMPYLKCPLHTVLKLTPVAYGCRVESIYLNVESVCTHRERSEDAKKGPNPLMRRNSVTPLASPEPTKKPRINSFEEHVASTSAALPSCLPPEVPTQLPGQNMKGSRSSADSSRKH
# UniProt P49642, sequence (P49642 whole entry, looked up): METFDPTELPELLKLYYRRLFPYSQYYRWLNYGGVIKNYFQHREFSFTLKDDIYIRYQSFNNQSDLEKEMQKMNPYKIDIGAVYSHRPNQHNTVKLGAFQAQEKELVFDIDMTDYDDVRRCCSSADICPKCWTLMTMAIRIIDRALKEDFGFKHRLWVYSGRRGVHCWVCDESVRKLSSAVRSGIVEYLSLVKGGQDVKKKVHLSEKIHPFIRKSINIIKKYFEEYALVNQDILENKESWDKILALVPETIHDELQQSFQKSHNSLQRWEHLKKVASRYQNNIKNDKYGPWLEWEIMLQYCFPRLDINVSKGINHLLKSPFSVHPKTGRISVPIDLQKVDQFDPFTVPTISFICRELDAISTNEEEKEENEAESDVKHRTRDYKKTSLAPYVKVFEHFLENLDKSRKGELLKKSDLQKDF
# UniProt Q9UBV8, sequence (Q9UBV8 whole entry, looked up): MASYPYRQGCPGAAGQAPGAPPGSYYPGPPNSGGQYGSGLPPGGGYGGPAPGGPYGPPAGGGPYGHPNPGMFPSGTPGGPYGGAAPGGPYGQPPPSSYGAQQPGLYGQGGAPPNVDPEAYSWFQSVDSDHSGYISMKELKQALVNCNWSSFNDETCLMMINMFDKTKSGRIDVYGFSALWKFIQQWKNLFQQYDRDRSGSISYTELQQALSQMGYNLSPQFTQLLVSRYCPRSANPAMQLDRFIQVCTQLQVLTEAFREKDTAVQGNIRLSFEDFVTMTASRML
# UniProt Q99541, sequence (Q99541 whole entry, looked up): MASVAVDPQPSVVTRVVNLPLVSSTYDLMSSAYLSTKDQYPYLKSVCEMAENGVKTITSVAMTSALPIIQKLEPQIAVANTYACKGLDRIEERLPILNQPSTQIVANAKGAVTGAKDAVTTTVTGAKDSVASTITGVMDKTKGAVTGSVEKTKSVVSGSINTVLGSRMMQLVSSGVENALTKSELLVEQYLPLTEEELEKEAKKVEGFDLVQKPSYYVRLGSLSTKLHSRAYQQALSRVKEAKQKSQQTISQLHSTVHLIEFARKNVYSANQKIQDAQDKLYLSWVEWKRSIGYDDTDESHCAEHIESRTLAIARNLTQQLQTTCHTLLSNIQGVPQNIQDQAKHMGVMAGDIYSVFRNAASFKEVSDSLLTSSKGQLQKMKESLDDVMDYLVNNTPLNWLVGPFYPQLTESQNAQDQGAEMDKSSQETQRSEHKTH
Target,log2 fold change (nilotinib),log2 fold change [1],log2 fold change (dasatinib),log2 fold change [2],log2 fold change [3],log2 fold change (quisinostat),log2 fold change (tipifarnib),log2 fold change [4],log2 fold change [5],log2 fold change [6],log2 fold change [7],log2 fold change (vorinostat),log2 fold change (silmitasertib),log2 fold change [8],log2 fold change (entospletinib)
PLIN2 (UniProt Q99541),0.088,-0.012,-0.092,0,0.008,-0.031,-0.153,0.038,-0.003,-0.018,0.012,0.063,-0.008,0.008,-0.032
PRIM1 (UniProt P49642),0,-0.011,-0.05,-0.006,0.019,0.014,-0.022,0.028,0.001,-0.031,-0.015,-0.284 (active),0.049,0.024,0.035
PEF1 (UniProt Q9UBV8),0.026,0.013,0.012,-0.015,-0.004,0.08,0.028,-0.018,0.005,0.011,-0.186,0.467 (active),-0.005,-0.008,-0.009
PDS5A (UniProt Q29RF7),-0.013,-0.002,-0.081,-0.003,0.008,-0.113,0.001,0.047,0.011,-0.023,-0.001,-0.525 (active),0.073,-0.01,0.047
PDCD6IP isoform 2 (UniProt Q8WUM4),-0.018,0.007,-0.042,0.004,0.022,0.002,0.016,-0.001,0.018,0.002,-0.001,-0.473 (active),0.019,-0.006,0.018
PFKFB3 isoform 4 (UniProt Q16875),0.018,-0.023,-0.088,-0.021,0.075,-0.012,0.01,-0.025,-0.192,-0.001,0.025,-0.34 (active),0.108,0.017,-0.006
PRPF6 (UniProt O94906),-0.001,0.021,-0.036,-0.005,0.026,-0.067,0.008,0.044,0.022,-0.019,0.002,-0.262 (active),0.047,0.004,0.026
POLR2F (UniProt P61218),0.023,-0.019,0.274,0.107,-0.015,-0.034,0.015,0.008,-0.052,-0.021,-0.019,0.171,0.008,0.027,-0.086
PTGS1 isoform 6 (UniProt P23219),0.021,0.058,0.034,0.043,0.053,-0.04,-0.039,0.022,-0.008,0.001,-0.013,0.05,-0.033,0.003,-0.017
PDCD6IP (UniProt Q8WUM4),0.059,-0.045,-0.023,-0.006,0.049,0.001,0.06,0,-0.058,-0.032,0.065,-0.332 (active),-0.005,0.009,-0.009
